From PubChem BioAssay
Pf growth 48h: inhibits P. falciparum growth in the first generation, 48 h; Potency, µM (top dose mostly 28.7 µM), usual class: inhibitors; 310,000 tested, 5.9% active; P. falciparum luciferase growth in erythrocytes, 48 h
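A one-generation exposure of luciferase-tagged malaria parasites in RPMI 1640/Albumax erythrocyte culture, 37 C and 5% CO2. Inhibition is inferred from decreased luminescence after adding detection reagent.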
Shiga inhibitor: blocks Shiga toxin action in Vero cells | Vero cells, Shiga toxin protein synthesis inhibition reporter | inhibition, % at 38.7 µM | 290,000 tested, 9.2% active; in the data active = inhibition mostly above about 28%, no sharp cut-off; inactive = mostly below about 43%
Pf growth 96h: P. falciparum growth inhibition at 96 hour, primary screen for plastid delayed-death inhibitors; P. falciparum luciferase reporter growth, 96 h; Potency, µM (top dose mostly 28.7 µM), hits mostly inhibitors; 320,000 tested, 6.9% active
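Two parasite generations (96 h, 37 C, 5% CO2) of compound exposure in infected erythrocytes (0.05% parasitemia, 2% hematocrit). Luciferase-reporter P. falciparum; decreased luminescence indicates inhibited growth, aimed at apicoplast-acting delayed death.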
CHX counter: affects cycloheximide protein synthesis inhibition readout, counter-screen; max response, %; 300,000 tested, 12% active; cell reporter, cycloheximide protein synthesis inhibition counterscreen; AID 2314; in the data active = max response mostly above about 13%, no sharp cut-off; inactive = mostly below about 14%; also: read at 38.3 µM for the half of the compounds with a filed dose
NS1 function inh: blocks influenza NS1 protein function; 270,000 tested, 0.4% active; AID 2326; Potency, µM (highest dose often 46.1 µM); calls by dose curve; also: actives are rising curves; nearly all actives have a fitted effect of over 50% in size
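Recovery from NS1-induced slow growth read by OD600 in budding yeast switched to galactose assay medium (pH 6.0, -URA) at 1:100 dilution. Compound 23 nl per well; the matching strain lacking NS1 serves as control.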
A number is an active result; - = inactive; ? = inconclusive; . = no result shown; [ ] = remark or other dose. Compounds with a hit are over-represented: about 21% of the library has one in this group of screens. Unless noted, calls follow the shape of the dose curve; as a rule, active = well fitted inhibition curve with a large enough effect; inconclusive = small, poorly fitted or top-dose-only effect, or another doubt; inactive = no such curve, though single readings can be large or run the other way.

SMILES	Pf growth 48h	Shiga inhibitor	Pf growth 96h	CHX counter	NS1 function inh
CC(=O)Nc1sc(NC(=O)c2ccc([N+](=O)[O-])cc2)nc1-c1cccs1	?	-	?	-	-
COc1ccc(CNC(=O)C(C)n2ccc3cc(S(=O)(=O)N4CCCCCC4)ccc32)cc1 (stereo not drawn)	?	-	?	-	-
Cc1ccc(C(O)(CNCc2ccccc2)c2ccccc2)cc1 (stereo not drawn)	?	-	?	-	-
Cc1ccc(N(CN2C(=O)c3ccccc3C2=O)C(=O)c2ccc([N+](=O)[O-])cc2[N+](=O)[O-])cc1	-	-	3.7µM	-	-
Cn1cccc1/C=C1\CCc2ccccc2C1=O	-	-	-	-	.
COc1ccc(-n2nnnc2SCC(=O)c2cccc(OC)c2)cc1	-	-	?	-	-
COc1ccc(F)cc1C(=O)C1CCCN(Cc2c(C)n(C)n(-c3ccccc3)c2=O)C1 (stereo not drawn)	-	-	-	-	-
Cc1cc(C(=O)CSc2nncs2)c(C)n1-c1ccc2c(c1)OCO2	?	62	.	26	-
COc1ccc(N(C(=O)CNC(=O)c2ccco2)C(C(=O)NCC2CCCO2)c2ccc(OC)c(OC)c2)cc1 (stereo not drawn)	-	-	-	-	-
COc1ccc(CCNC(=O)c2cc3c(=O)n4cccc(C)c4nc3n(Cc3ccncc3)c2=N)cc1	-	-	.	-	-
Cc1ccc(CC(=O)Nc2ncc([N+](=O)[O-])s2)cc1	-	-	-	30	-
COc1ccc(NC(=O)CN(C)C(=O)c2ccccc2CCc2ccccc2)cc1	?	.	-	.	.
O=C(NC1CCCCC1)C(c1ccccc1)N(C(=O)Cc1ccsc1)c1ccccc1 (stereo not drawn)	-	-	-	-	-
O=C1CC(NS(=O)(=O)c2cccs2)CN1c1cccc(F)c1 (stereo not drawn)	-	.	-	.	.
O=C(Nc1cccnc1)c1ccc(N2CCCC2)c([N+](=O)[O-])c1	-	-	-	29	-
CCOC(=O)C1=C(C)N(C)C(=S)NC1c1ccc(Cl)cc1Cl (stereo not drawn)	-	-	15µM	-	-
O=C(Nc1ccno1)Nc1ccc(Cl)cc1Cl	-	-	-	11	-
O=C(CNS(=O)(=O)c1ccc2ccccc2c1)OCc1nnc(-c2ccccc2)o1	.	-	-	32	-
CCOc1ccc(NC(=S)Nc2cccc3ccccc23)cc1	?	89	-	72	?
CCN1CCN(c2nc3c(C)cccn3c(=O)c2/C=C(\C#N)C(=O)NCCOC)CC1	.	-	-	-	-
Cc1cc(Br)ccc1NC(=O)CN(C)C(=O)Cn1c(=O)cnc2ccccc21	-	-	-	-	-
COc1ccc(-c2nc3ccc(C4=C(C)CC(=O)NN4)cc3[nH]2)cc1	?	.	7.57µM	.	.
COCCn1c(C)cc(C(=O)CN2CCCCC2)c1C	-	-	-	-	.
Cc1ccc(OCCC(=O)OCC(=O)NC(=O)NC2CCCC2)cc1	-	.	-	.	.
O=C(Nc1ccccc1-c1ccccc1)c1ccc(Br)o1	.	-	.	-	-
SMILES	Pf growth 48h	Shiga inhibitor	Pf growth 96h	CHX counter	NS1 function inh
CN(C(=O)COC(=O)CCC(=O)c1ccc(Cl)cc1)c1c(N)n(Cc2ccccc2)c(=O)[nH]c1=O	-	.	2.1µM	.	.
O=c1[nH]c(-c2ccccc2F)nc2c1sc(=S)n2Cc1ccccc1	-	-	-	-	-
O=C1CCCN1CCCN1C(=O)N[C@@H](Cc2ccccc2)C1=O	-	-	-[5.75 µM]	-	-
Cc1ccc(C(=O)Nc2ccc3c(c2)OCO3)cc1S(=O)(=O)N1CCOCC1	-	107	?	29	-
CCOc1nc(NCc2ccco2)nc(Nc2ccc(OC)cc2)n1	-	-	.	27	-
CC(C)Oc1ccc(C(=O)Nc2cc(S(=O)(=O)N3CCOCC3)ccc2N2CCOCC2)cc1	13.1µM	.	?	.	.
Cc1ccc(S(=O)(=O)CC(c2ccccc2)N2CCCCC2)cc1 (stereo not drawn)	-	-	10µM	-	-
Cc1ccc(NC(=O)CN(C)Cc2cccs2)cc1Cl	-	-	-	16	-
CCOC(=O)C1(Cc2cccc(Cl)c2)CCCN(C(=O)c2occc2C)C1 (stereo not drawn)	-	-	?	-	-
COc1ccc(NC(=O)C2CCCN(c3c4c(nc5ncnn35)CCC4)C2)cc1 (stereo not drawn)	-	-	11.7µM	-	-
CC(C)c1ccc(NC(=O)COc2nncc3ccccc23)cc1	-	43	-	24	-
CCOc1ccccc1OCCN1CCCC1	-	-	?	-	-
COc1ccc(C(=O)Cc2ccc(OC)c(OC)c2)c(OC)c1	-	-	.	12	-
N#Cc1ccc(CSc2nnc(Nc3ccccc3)s2)cc1	.	-	-	-	-
C/C(=N/NC(=O)CN1CCN(Cc2ccccc2Cl)CC1)c1cccnc1	-	-	-	-	-
Cc1cccc2c1cnn2C(=O)Nc1ccccc1Cl	-	63.5	-	35.0	-
COC(=O)c1cnc(SC)nc1C	-	-	-	-	-
CNc1oc(/C=C/c2cccc(OC)c2)nc1C#N	-	99	-	35	-
COc1ccc(CC(=O)Nc2c(C(=O)N3CCN(c4ncccn4)CC3)oc3ccccc23)cc1	?	-	-	-	-
COc1cc(/C=N/NC(=O)c2cc(C3CC3)[nH]n2)ccc1O	-	-	-	16	-
Cc1nc2ccccc2c(=O)n1/N=C/c1ccccc1	-	-	-	-	-
CCc1noc(C)c1C(=O)Nc1ccccc1N1CCOCC1	-	.	-	.	.
Nc1ccccc1SC1CC(=O)N(c2ccc(Cl)c(Cl)c2)C1=O (stereo not drawn)	-	-	-	-	-
COc1cc(CN(C)Cc2cc(=O)oc3cc(C)c(Cl)cc23)ccc1OC(F)F	?	50	?	-	-
CC(SCc1cn2cc(Cl)ccc2n1)C(=O)O (stereo not drawn)	-	-	-	-	-
SMILES	Pf growth 48h	Shiga inhibitor	Pf growth 96h	CHX counter	NS1 function inh
CC(C)(C)NC(=O)NC(=O)COc1ccc(Br)cc1Br	-	136	-	90	-
CCOc1ccc(C2NC(=O)c3sc(=S)n(-c4ccccc4)c3N2)cc1 (stereo not drawn)	4.1µM	-	5.9µM	-	-
CCCN1CCN(CCCNC(=O)c2cc3c(=O)[nH]c4ccccc4c3s2)CC1	?	-	-	-	.
Cc1ccccc1C(=O)Nc1ccnn1C1CCN(CCCc2ccccc2)CC1	?	-	15µM	-	-
COc1ccc(-n2nc(C(=O)NCC(=O)Nc3ccccn3)c3ccccc3c2=O)cc1Cl	-	-	9.3µM	-	-
Cc1ccc(Nc2nnc(SCC3CCCCO3)s2)cc1 (stereo not drawn)	-	54.2	?	40.6	-
Cc1ccc(C(=O)Nc2cc3c(cc2Cl)OCCCO3)cc1	-	64.5	-	49.8	-
Cc1cc(C)cc(NC(=O)C(c2ccccc2)N2CCN(CC(=O)NC3CC3)CC2)c1 (stereo not drawn)	5.2µM	.	9.3µM	.	.
Cc1ccccc1C(=O)Nc1ccnn1C1CCN(CC2CC=CCC2)CC1 (stereo not drawn)	-	-	15µM	-	-
CSc1cc(-c2ccncc2)nc(-c2ccc(Cl)cc2)c1	.	-	15µM	-	-
Cc1onc(-c2ccccc2)c1C(=O)OCC(=O)NCc1ccc(F)cc1	-	-	-	-	.
Cc1ccc(C(=O)N2N=C3c4ccccc4S(=O)(=O)N3[C@H]2N(C)C)cc1	-	-	?	-	-
N#C/C(=C(/O)c1cccs1)c1nc2ccccc2[nH]1	?	-	?	-	-
Cc1nc2ccccc2c(=O)n1/N=C/c1ccc(O)c(O)c1O	-	-	-	-	-
